According to the supplement of paper PMC13392028:
The full ranking holds about 4,100 sequences; the median of “RBNS R-value (6-mer enrichment in protein-bound RNA vs input library)” is about 0.96, and the highest 2% start at about 2.4. The list comes from a sample in which the highest values are over-represented; it also holds similar and randomly drawn sequences.

Test system: PyIESI-1 RRM domain (Plasmodium yoelii PY17X_0911200 aa 795-956, GST fusion)
Test: RBNS R-value (6-mer enrichment in protein-bound RNA vs input library) (ratio); higher = stronger binding preference; the methods of the paper give 50 / 100 / 500 nM protein instead
Protocol: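 RNA Bind-n-Seq: recombinant GST-tagged IESI-1 RRM domain was incubated at room temperature with a random 40-nt in vitro transcribed RNA library at 250, 500 or 1000 nM protein. Bound RNA was pulled down on glutathione beads and sequenced. R-value is the enrichment of each 6-mer in the bound RNA relative to the input library. Each 6-mer sits inside the random 40-mer context, not as an isolated oligo. Values are replicate 1 only.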

Sequence	RBNS R-value (protein concentration: 250 nM)	RBNS R-value (protein concentration: 500 nM)	RBNS R-value (protein concentration: 1000 nM)
GAGGAG	1.12	1.09	1.02
CUGACA	1.26	1.25	1.26
AUGAUG	8.6	7.43	7.47
GCGUCG	0.809	0.784	0.765
AUUGAC	1.45	1.46	1.49
AGGCUU	0.943	0.943	0.919
CAUUAG	0.57	0.593	0.579
GCUGAC	1.21	1.23	1.23
AAUCCC	0.954	0.955	0.949
AGAUAA	0.936	1	1.02
CCGCUA	0.743	0.757	0.758
UAUGUG	0.924	0.971	0.978
CGAUGG	2.05	1.98	2
GGAUCA	0.767	0.764	0.736
UGUGAU	3.77	3.62	3.78
ACACUC	1.07	1.05	1.07
GUGUGA	1.5	1.51	1.48
CGUCGU	0.673	0.674	0.653
GGUUCG	0.887	0.904	0.88
UCGAAU	0.871	0.871	0.846
GAUUCA	2.85	2.7	2.92
GUCAAC	0.681	0.708	0.688
UUUGAU	6.28	5.82	6.05
UAUUGA	1.66	1.61	1.65

Sequence	RBNS R-value (protein concentration: 250 nM)	RBNS R-value (protein concentration: 500 nM)	RBNS R-value (protein concentration: 1000 nM)
CCGGCG	1.06	1.09	1.08
UAUGAC	0.93	0.947	0.974
GUGAAG	0.939	0.946	0.891
UGAUAA	4.34	4.21	4.69
AGAUUC	1.47	1.49	1.58
UACUAC	0.519	0.53	0.491
UUGGUC	0.872	0.953	0.884
UAUUCU	0.707	0.731	0.734
GACCAG	1.1	1.11	1.09
GCGACC	1.08	1.08	1.09
GAUUCC	2.42	2.37	2.49
UAGAUG	1.64	1.65	1.73
AGGAUG	1.22	1.18	1.18
UGCUGA	2.04	1.98	1.99
AAUUAA	0.471	0.515	0.483
UUUUGA	2.87	2.69	2.76
GAUUUU	3.71	3.43	3.56
GUAUGU	0.702	0.701	0.677
UCUGGC	1.18	1.18	1.17
AACCUG	1.37	1.36	1.38
UUACGC	0.784	0.803	0.805
UCUGAA	1.01	1.03	0.99
GAUGUU	2.92	2.8	2.87
AAUGAC	1.19	1.23	1.25

Sequence	RBNS R-value (protein concentration: 250 nM)	RBNS R-value (protein concentration: 500 nM)	RBNS R-value (protein concentration: 1000 nM)
UUGACC	1.42	1.42	1.47
CAGUGA	1.6	1.58	1.62
CAUUCG	1.01	1.05	1.07
GCGGGC	1.09	1.09	1.07
AUUGAU	5.75	5.29	5.52
CCUGAA	1.23	1.24	1.23
CAUGUU	0.726	0.757	0.737
ACGAAC	0.96	0.939	0.926
UUGAGA	1.31	1.32	1.31
GAUCUA	1.19	1.23	1.27
AUGAUC	2.74	2.71	2.97
GAAUGA	2.5	2.31	2.3
GAAAGG	1.1	1.08	1.01
UCUGUU	0.847	0.911	0.878
UCCGUG	1.12	1.15	1.16
GAUUCU	2.89	2.77	2.85
GUGAUG	5.06	4.7	4.68
UAUGGG	0.863	0.942	0.916
UUGAUA	4.42	4.38	4.81
GUGAAU	0.995	1	0.944
GAUUGG	2.35	2.26	2.17
GUUGAU	4.02	3.81	3.96
UUUGAA	1.15	1.15	1.13
GUGAUC	1.68	1.71	1.81

Sequence	RBNS R-value (protein concentration: 250 nM)	RBNS R-value (protein concentration: 500 nM)	RBNS R-value (protein concentration: 1000 nM)
ACGAUA	1.21	1.3	1.37
CCGAUA	1.32	1.36	1.43
UCUGAC	1.13	1.12	1.13
GUUGAG	0.856	0.907	0.877
CAUGCC	0.921	0.929	0.99
AUUUAC	0.935	0.952	0.963
GGGAUG	1.3	1.28	1.27
AUGCAG	1.15	1.16	1.18
CUGAAC	1.05	1.06	1.05
GAUGAU	6.07	5.52	5.59
UCCAGG	1	1	1
CUGAUC	2.39	2.38	2.58
CGACAG	1.01	0.998	0.998
CUCGGA	0.971	0.974	0.939
ACUGAG	1.18	1.19	1.13
GAUUGU	1.51	1.5	1.51
AGAUGC	1.47	1.52	1.65
AUUUGU	1.19	1.18	1.16
GAUAUA	1.32	1.36	1.53
CCCUCC	1.15	1.13	1.17
GAUUGC	3.17	2.85	2.87
UAUGUA	0.585	0.616	0.581
UAUUUA	0.42	0.445	0.418
GGAUCC	0.932	0.922	0.909

Sequence	RBNS R-value (protein concentration: 250 nM)	RBNS R-value (protein concentration: 500 nM)	RBNS R-value (protein concentration: 1000 nM)
GAUUUC	3.38	3.2	3.32
GUUGAC	1.02	1.02	1.01
CGUACU	0.773	0.765	0.73
CACGAU	1.8	1.82	1.95
UUUUGU	0.927	0.945	0.932
UUGAUC	2.63	2.7	2.9
CAGCGU	0.779	0.809	0.78
UGAUUU	7.9	7.06	7.22
GGUAGU	0.858	0.895	0.812
GACUCG	1.11	1.13	1.07
CGGAUG	1.22	1.18	1.18
UAUGGC	1.41	1.37	1.34
GGAUUU	1.08	1.1	1.06
UUGAAG	1.08	1.11	1.08
CAUUGC	1.1	1.11	1.11
GGAUAU	0.856	0.872	0.845
CUUGAC	1.61	1.59	1.61
ACUGAC	1.18	1.16	1.18
GAUGAA	4.07	3.66	3.68
AUGAGC	1.51	1.48	1.49
ACUGAU	4.56	4.17	4.36
GUGAAA	0.997	0.961	0.925
CAGAUA	0.96	0.988	1.02
CAUUUA	0.421	0.449	0.427
